Reference: PubChem BioAssay (NCATS)
Records with an inconclusive call do not appear. The source made the active and inactive calls. Calls follow the shape of the dose curve; as a rule, active = well fitted inhibition curve with a large enough effect; inconclusive = small, poorly fitted or top-dose-only effect; inactive = flat fitted curve, though single readings scatter.

Columns and labels:
Assay in all cases: qHTS profiling for inhibitors of Plasmodium falciparum proliferation (AID 504749); also: nearly all actives have a fitted effect of over 60% in size
Settings in all cases: P. falciparum in erythrocytes, SYBR Green DNA, 72 h; series mostly up to 28.7 µM
CP269 = system: CP269
Outline: (§1)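 Fluorescence of SYBR Green-bound parasite DNA, read at 485/535 nm, served as the growth measure. Infected erythrocytes were cultured with compound 72 h; artemisinin (0.29 uM) and DMSO wells defined the normalization range.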

CP286 = system: CP286
Outline: as §1

CP305 = system: CP305
Outline: as §1

CP315 = system: CP315
Outline: as §1

CP325 = system: CP325
Outline: as §1

CP329 = system: CP329
Outline: as §1

DFO2036 = system: DFO2036
Outline: as §1

DIV17 = system: DIV17
Outline: as §1

DIV30 = system: DIV30
Outline: as §1

Dd2 = system: Dd2
Outline: as §1

ECU = system: ECU
Outline: as §1

FAB9 = system: FAB9
Outline: as §1

HB3 = system: HB3
Outline: as §1

ICS = system: ICS
Outline: as §1

CP335 = system: CP335
Outline: as §1

CP268 = system: CP268
Outline: as §1

CP291 = system: CP291
Outline: as §1

CP297 = system: CP297
Outline: as §1

DIV14 = system: DIV14
Outline: as §1

GB4 = system: GB4
Outline: as §1

Measured: Potency
Potency is read from the fitted curve at half-maximal effect.

C[C@H]1COc2c(C3(N)CC3)c(F)cc3c(=O)c(C(=O)O)cn1c23
not listed: CP335 | CP268 | CP291 | CP297 | DIV14 | GB4
inactive: all other assays above

CN1C[C@@H]2C[C@H]1CN2c1cc2c(cc1F)c(=O)c(C(=O)O)cn2C1CC1
active: CP335 1.2 µM | Dd2 1.41 µM
inactive: DIV17 | FAB9 | HB3

Cc1cc(O)cc(C)c1Cl
inactive: CP268 | CP286 | CP291 | CP297 | CP315 | CP325 | CP329 | FAB9
active: ICS 3.55 µM

Cc1c(NC(=O)c2cccnc2)c(=O)n(-c2ccccc2)n1C
not listed: CP315
inactive: all other assays above

Nc1c2c(nc3c1CCC3)CCCC2
active: CP286 11.2 µM | CP305 15.1 µM | DIV14 13.5 µM | DIV17 15.1 µM | Dd2 12.6 µM | GB4 16.9 µM | HB3 10 µM | ICS 12.6 µM

Cc1cc(OI)c(C(C)C)cc1-c1cc(C(C)C)c(OI)cc1C
active: DIV14 10.7 µM | DIV17 13.5 µM | Dd2 10 µM | GB4 13.5 µM
inactive: CP286 | CP305 | CP315 | CP329 | DFO2036 | FAB9

Cc1ccsc1C(=CCCN1CCC[C@@H](C(=O)O)C1)c1sccc1C
not listed: CP305
inactive: all other assays above

CN1CCCN=C1COC(=O)C(O)(c1ccccc1)C1CCCCC1 (stereo not given)
not listed: CP291 | DIV14 | GB4
inactive: all other assays above

Cc1c(N(C)C)c(=O)n(-c2ccccc2)n1C
not listed: CP291
inactive: all other assays above

O=C(OOC(=O)c1ccccc1)c1ccccc1
not listed: CP297
inactive: all other assays above

CC(=O)OC[C@H]1O[C@@](COC(C)=O)(O[C@H]2O[C@H](COC(C)=O)[C@@H](OC(C)=O)[C@H](OC(C)=O)[C@H]2OC(C)=O)[C@@H](OC(C)=O)[C@@H]1OC(C)=O
not listed: CP329 | DFO2036 | ECU
inactive: all other assays above

Cc1c(Cn2ccnc2)c2ccccc2n1CCC(=O)O
not listed: CP325
inactive: all other assays above

Cc1onc(-c2ccccc2)c1-c1ccc(S(N)(=O)=O)cc1
not listed: CP315
inactive: all other assays above

O=C(c1ccccc1)C(O)c1ccccc1 (stereo not given)
not listed: DIV17 | CP291 | DIV14 | GB4
inactive: all other assays above

Cn1c([N+](=O)[O-])cnc1COC(N)=O
not listed: DIV17 | CP268
inactive: all other assays above

COc1ccc(C(=O)NCc2ccc(OCCN(C)C)cc2)cc1OC
not listed: DIV17 | CP291
inactive: all other assays above

CC1CCc2cc(F)cc3c(=O)c(C(=O)O)cn1c23 (stereo not given)
not listed: CP291
inactive: all other assays above

COc1nccnc1NS(=O)(=O)c1ccc(N)cc1
not listed: CP315
inactive: all other assays above

CCCCCCCCCCC(CO)CCCCCCCC (stereo not given)
active: ICS 8.91 µM
not listed: CP269 | CP305 | DIV17 | DIV14 | GB4
inactive: all other assays above

O=C1C(c2[nH]c3ccccc3c2O)=Nc2ccccc21
inactive: CP269 | CP286 | CP305 | CP315 | CP329 | CP335 | DFO2036 | Dd2 | FAB9

N[C@@H](Cc1ccc(O)cc1)C(=O)O
not listed: CP325 | DIV30
inactive: all other assays above

CC(C)c1cc2c(cc1S(=O)(=O)O)[C@@]1(C)CCC[C@@](C)(C(=O)O)[C@@H]1CC2
not listed: CP269
inactive: all other assays above

COc1ccccc1OC(=O)Oc1ccccc1OC
not listed: CP297
inactive: all other assays above

O=C1c2ccccc2C(=O)C1c1ccc(Br)cc1
inactive: CP268 | CP291 | CP297 | CP305 | CP325 | CP329 | DIV30 | FAB9 | HB3
active: Dd2 11.2 µM | GB4 9.53 µM | ICS 11.2 µM

O=C(O)c1ccccc1C(=O)Nc1ccc(S(=O)(=O)Nc2nccs2)cc1
not listed: CP297
inactive: all other assays above

NC(=O)CCCCC1CCSS1 (stereo not given)
not listed: CP305 | DIV17 | DIV30 | ECU | HB3 | ICS | DIV14 | GB4
inactive: all other assays above

Cc1[nH]c(C)c(Cl)c(=O)c1Cl
not listed: CP286 | CP329 | ICS | CP335 | GB4
inactive: all other assays above

CC(CN(C)C)C(C)(O)Cc1ccc(Cl)cc1 (stereo not given)
active: DIV17 6.01 µM | Dd2 7.94 µM | GB4 6.75 µM
inactive: CP269 | CP315 | DFO2036 | FAB9 | HB3
